{"source": "the supplement of paper PMC11417369", "note": "± gives the standard deviation of the averaged measurements. The full ranking holds about 25,000 sequences; the median of “ln(normalized median fluorescence intensity)” is about 8.6, and the highest 2% start at about 10. What follows is part of a selection rich in the highest values, with near analogues and random picks from the rest."}
{"system": "PfAP2-EXP AP2 domain (GST-tagged)", "assay": "gcPBM binding intensity (ln(normalized median fluorescence intensity)); higher = stronger DNA binding", "summary_of_the_method": "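After 1 h on an Agilent 4 × 180k array of primer-extended double-stranded 36-bp intergenic genomic probes and negative controls, bound GST-tagged P. falciparum DNA-binding domains were detected with Alexa488 anti-GST antibody and scanned at 488 nm. The domains had been expressed in E. coli, and binding took place in 1× PBS with 1% milk, 0.2 mg/ml BSA, 0.5% salmon testes DNA and 0.03% Triton X-100. Binding intensity is the highest Masliner-normalised natural-log median intensity across replicate spots of either probe orientation.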"}
{"sequence": "AAAAAAATCACATAATATACTTTATTTTATTTTGTA [GTGCAC_negctrl_site562]", "gcPBM binding intensity (ln)": "7.89 ± 0.33"}
{"sequence": "TTTTTTTTTTTTTATTGTACATACTTTTAAATATAT [XGTACX_site4303]", "gcPBM binding intensity (ln)": "8.55 ± 0.59"}
{"sequence": "ATTTAGAAAAATAAAACACACATATAGATGTAAATA [CACACA_site7853]", "gcPBM binding intensity (ln)": "8.57 ± 0.58"}
{"sequence": "TAAAAAATAAGATATACACACATATATTTATTTATA [CACACA_site7158]", "gcPBM binding intensity (ln)": "8.09 ± 0.52"}
{"sequence": "TTGGATAAAAAATATGTACACACATATAGATATCTA [CACACA_site8862]", "gcPBM binding intensity (ln)": "8.48 ± 0.31"}
{"sequence": "TTTTAAAATATATTTGTATATATATATATATATATA [XGTACX_negctrl_site536]", "gcPBM binding intensity (ln)": "10.4 ± 0.35"}
{"sequence": "ATACAAAAGGGGAATACACACACATATATATATATA [CACACA_site8694]", "gcPBM binding intensity (ln)": "10.1 ± 0.33"}
{"sequence": "TATATATATTTATGTACACACATATATACCTTTCAT [CACACA_site5479]", "gcPBM binding intensity (ln)": "8.74 ± 0.23"}
{"sequence": "TTTTGTTGCTCTTTTTTTTTTTTTTTTAACTGTATG [CACACA_negctrl_site1072]", "gcPBM binding intensity (ln)": "8.57 ± 0.43"}
{"sequence": "TATATATGTTAAAACGTGCACATATATATATATATA [GTGCAC_site9589]", "gcPBM binding intensity (ln)": "10.2 ± 0.21"}
{"sequence": "TACATATTTTATAGCACACAAATAATAATATGTAGT [CACACA_site688]", "gcPBM binding intensity (ln)": "8.68 ± 0.31"}
{"sequence": "TGTGCACGCATATACACACACAAATACAATGATAAA [CACACA_site6656]", "gcPBM binding intensity (ln)": "8.65 ± 0.36"}
{"sequence": "ATTTTTTATGAAAATAAACACACGATTTATTATATA [CACACA_site1312]", "gcPBM binding intensity (ln)": "8.14 ± 0.33"}
{"sequence": "TATTAAAATATTTATACACACATAATTTTGATAAAT [CACACA_site4486]", "gcPBM binding intensity (ln)": "8.19 ± 0.43"}
{"sequence": "ATATTTTTAGATTCAGAAAAAAGATTCAACTTACTC [CACACA_negctrl_site1357]", "gcPBM binding intensity (ln)": "8.25 ± 0.45"}
{"sequence": "ATAAAAAAATCAGACACACACACGTAAACACATACA [CACACA_site5529]", "gcPBM binding intensity (ln)": "8.76 ± 0.57"}
{"sequence": "TATTGTTATGTCGTTATTAACTTTCTTTAATTAATT [CACACA_negctrl_site174]", "gcPBM binding intensity (ln)": "8.95 ± 0.29"}
{"sequence": "ATGTAAGTTGTGCATTCACACACATATATATATATA [CACACA_site9086]", "gcPBM binding intensity (ln)": "10.2 ± 0.2"}
{"sequence": "ATATATATATATAAATGTACAGGCTTATCTCTTATT [XGTACX_site1828]", "gcPBM binding intensity (ln)": "10.2 ± 0.12"}
{"sequence": "AAGATATGAGGGAATACACACATATTTATATTTATA [CACACA_site6846]", "gcPBM binding intensity (ln)": "8.26 ± 0.38"}
{"sequence": "ATCAAAGATAAATTTACACACATATAAATATAAATA [CACACA_site7409]", "gcPBM binding intensity (ln)": "8.44 ± 0.56"}
{"sequence": "CCATATACAACCATACGTACATATATATATATATAT [XGTACX_site8193]", "gcPBM binding intensity (ln)": "10.2 ± 0.2"}
{"sequence": "ATATATTATTATACATGTACATATATAGATATATAT [XGTACX_site4358]", "gcPBM binding intensity (ln)": "8.53 ± 0.35"}
{"sequence": "ACATATATATAAAGGTGTACACATATATATATATAT [XGTACX_site4779]", "gcPBM binding intensity (ln)": "10.2 ± 0.71"}
{"sequence": "ATAAAAAAAGGACACACACACATATATATATATATA [CACACA_site5662]", "gcPBM binding intensity (ln)": "10.2 ± 0.42"}
{"sequence": "AAAAAAATATAAATACGTACATATATATATATATAT [XGTACX_site432]", "gcPBM binding intensity (ln)": "10.2 ± 0.46"}
{"sequence": "CGTATTATTATATAAACACACAAGGGGGCATGTATA [CACACA_site745]", "gcPBM binding intensity (ln)": "9.83 ± 0.042"}
{"sequence": "AAAAATACCTTATATATACACACTATGTTTTTCTTT [CACACA_site1192]", "gcPBM binding intensity (ln)": "8.71 ± 0.28"}
{"sequence": "TATATAAATATATATACACACAAAAAAAAAAAAAAA [CACACA_site1406]", "gcPBM binding intensity (ln)": "8.36 ± 0.52"}
{"sequence": "GTACAAAAAAAAATAAAATACATATATATATATATA [GTGCAC_negctrl_site364]", "gcPBM binding intensity (ln)": "10.1 ± 0.41"}
{"sequence": "AACATATAAATAAACTGTACATATATATATATATAT [XGTACX_site1056]", "gcPBM binding intensity (ln)": "10.1 ± 0.39"}
{"sequence": "TGTATAATCATATATACACACACATATATATATATA [CACACA_site8674]", "gcPBM binding intensity (ln)": "10.1 ± 0.24"}
{"sequence": "TATAAAAAAAAATGTGGTACATATTTCCATTTTCCA [XGTACX_site4571]", "gcPBM binding intensity (ln)": "8.11 ± 0.23"}
{"sequence": "AAAAAAAAAAAAAACACACACACACCCACATATACA [CACACA_site2663]", "gcPBM binding intensity (ln)": "8.53 ± 0.2"}
{"sequence": "CACAAATATACAAATACACACAAATATACAAATACA [CACACA_site2385]", "gcPBM binding intensity (ln)": "8.7 ± 0.41"}
{"sequence": "AATAAATTAATTTTGGGTACATATATATATATATAT [XGTACX_site3807]", "gcPBM binding intensity (ln)": "10.2 ± 0.23"}
{"sequence": "TAAATTTAGAAACACACACACATATATATATATATA [CACACA_site847]", "gcPBM binding intensity (ln)": "10.3 ± 0.4"}
{"sequence": "ATAATGTTTTATAATACACACATTATGTATATAAAT [CACACA_site4077]", "gcPBM binding intensity (ln)": "8.36 ± 0.38"}
{"sequence": "TTCTTCTGTTTTATTACACACCATTTTGTGTATACA [CACACA_site7059]", "gcPBM binding intensity (ln)": "8.96 ± 0.35"}
{"sequence": "AAATATAAAAAAAAAAGTACTTTGTTACTTTTCTAT [XGTACX_site6034]", "gcPBM binding intensity (ln)": "8.04 ± 0.36"}
{"sequence": "TAATATTGACTATATACACACATATATATATATATA [CACACA_site575]", "gcPBM binding intensity (ln)": "10.2 ± 0.28"}
{"sequence": "TTATACTATTTTTATACATGCATTTCTATATATTTT [TGCATGCA_site316]", "gcPBM binding intensity (ln)": "9.3 ± 0.28"}
{"sequence": "TATAAAATAAATAACAAAAAAAATAAAATAAAAATA [TGCATGCA_negctrl_site297]", "gcPBM binding intensity (ln)": "8.47 ± 0.47"}
{"sequence": "TCTTTCTATTTATAATGTACTCAAAATTATTCTATA [XGTACX_site4867]", "gcPBM binding intensity (ln)": "8.6 ± 0.36"}
{"sequence": "AAAATATTTATTTTTTGTACACATAAAAACGCACTT [XGTACX_site4132]", "gcPBM binding intensity (ln)": "8.62 ± 0.11"}
{"sequence": "ACAAAAAAAAAGGAAACACACAAAAAAAAAAAATAA [CACACA_site3523]", "gcPBM binding intensity (ln)": "8.44 ± 0.59"}
{"sequence": "TATTATATGTATTGCACACCTTCAACAACTACTTCT [CACACA_site655]", "gcPBM binding intensity (ln)": "9.03 ± 0.14"}
{"sequence": "ATAAAAAAAAAAAAAAGTACACATATAAAAGTATTG [XGTACX_site8265]", "gcPBM binding intensity (ln)": "8.42 ± 0.41"}
{"sequence": "TCTTAAGGAAAAGAGTGTACAGAAATTTTTATTAAC [XGTACX_site6139]", "gcPBM binding intensity (ln)": "8.67 ± 0.48"}
